Among the data in PubChem BioAssay (NCATS) are Potency values, retold here.

Several values for one entry are separate records, joined by “and”; a condition that tells them apart may be missing. Equal entries are not always repeated. Inconclusive results are not listed. Entries that show only a call come without a potency. Activity calls are given as the source filed them. Calls come from the whole dose curve; as a rule, active = well fitted inhibition curve with a large enough effect; inconclusive = small, poorly fitted or top-dose-only effect; inactive = flat fitted curve, though single readings scatter. Where a SMILES comes first, the peptide text is derived from it.
Potency is the fitted concentration of half-maximal effect.

This assay is described as follows: Primary qHTS for inhibitors of nuclear receptor binding SET domain protein 2 (NSD2) in an isogenic RCH-ACV NSD2 p.E1099K mutant (9B) (AID 1645876). Note: nearly all actives have a fitted effect of over 70% in size. As to conditions: RCH-ACV (leukaemia line) NSD2 E1099K (9B) viability, CellTiter-Glo, 72 h; series mostly up to 44.9 µM.
As to `CN1N=C(C(N)=O)CCC1=O`, the Potency result was “inactive”.
Regarding `O=C(OCC1(COC(=O)c2cccnc2)CCCC(COC(=O)c2cccnc2)(COC(=O)c2cccnc2)C1O)c1cccnc1`, the Potency result is “inactive”.
The entry for `O=C(CCCl)NCCc1ccccc1` is “inactive”; for `O=C(O)[C@H](O)[C@@H](O)[C@H](O[C@@H]1O[C@H](CO)[C@H](O)[C@H](O)[C@H]1O)[C@H](O)CO` it is “inactive”.
The entry for `Oc1ccccc1` is “inactive”; for `CCN(CC)CCOc1ccc(/C(=C(\Cl)c2ccccc2)c2ccccc2)cc1` it is 15 µM (active) and 8.33 µM (active).
The entry for `CSCC[C@H](NC(=O)[C@H](Cc1c[nH]c2ccccc12)NC(=O)CCNC(=O)OC(C)(C)C)C(=O)N[C@@H](CC(=O)O)C(=O)N[C@@H](Cc1ccccc1)C(N)=O` is “inactive”.
Consider `Cc1nc([N+](=O)[O-])cn1-c1ccc([N+](=O)[O-])cc1`, for which the Potency entry is “inactive”.
Under `O=C(c1cc(O)c(O)c(O)c1)c1ccc(O)c(O)c1O` stands 2.37 µM (active).
The figure for `O=C1NCCN1CCN1CCC(c2cn(-c3ccc(F)cc3)c3ccc(Cl)cc23)CC1` is 3.76 µM (active); for `COC(=O)[C@H]1[C@H]2C[C@@H]3c4[nH]c5cc(OC)ccc5c4CCN3C[C@H]2C[C@@H](OC(=O)/C=C/c2ccc(O)c(OC)c2)[C@@H]1OC` it is 4.73 µM (active).
The entry for `COc1cc2c(cc1OC)CN(C(=O)[C@H](C)N[C@@H](CCc1ccccc1)C(=O)O)[C@H](C(=O)O)C2` is “inactive”; for `COc1ccccc1N1CCN(CC(O)COc2cc(OC)c(OC)c(OC)c2)CC1` (configuration not stated) it is “inactive”; for `CCCc1ncc(C(=O)O)s1` it is “inactive”.
With `CCN(CC)C(=O)C1CN2CCc3cc(OC)c(OC)cc3C2CC1OC(C)=O` (configuration not stated), the Potency entry was “inactive”.
With `O=C(O)C1CCC1`, the Potency entry was “inactive”.
Turning to `CCC(C(=O)OCCN1CCOC(c2ccccc2)C1C)c1ccccc1` (configuration not stated), the Potency entry was “inactive”.
The entry for `CSc1ccc(/C=C2/C(C)=C(CC(=O)O)c3cc(F)ccc32)cc1` is “inactive”.
The figure for `CCOC(=O)N1CCC(Nc2ccc(Cl)cc2N)CC1` is 13.3 µM (active); for `NS(=O)(=O)c1ccc(N2CCCCS2(=O)=O)cc1` it is “inactive”.
Under `Cn1c(=O)c2c(ncn2CC(=O)O)n(C)c1=O` stands “inactive”.
As for `O=C1c2ccccc2CCc2ccccc21`, the Potency result is “inactive”.
Under `OCc1cccnc1` stands “inactive”.
The entry for `Cc1cc(=O)oc2cc(O[C@@H]3SC[C@@H](O)[C@H](O)[C@H]3O)ccc12` is “inactive”; for `CC(C)(Oc1ccc(Cl)cc1)C(=O)OCCCOC(=O)C(C)(C)Oc1ccc(Cl)cc1` it is “inactive”.
Under `O=c1[nH]c(=O)n([C@H]2O[C@H](CO)[C@@H](O)[C@@H]2O)cc1/C=C\Br` stands “inactive”; under `COc1cc(NS(=O)(=O)c2ccc(N)cc2)nc(C)n1`, “inactive”.
Turning to `CN(C)CCN1CCN(c2cccc(Cl)c2)C1=O`, the Potency entry is “inactive”.
The entry for `CC(=O)N(c1onc(C)c1C)S(=O)(=O)c1ccc(N)cc1` is “inactive”; for `CCOc1ccccc1OCC1CNCCO1` (configuration not stated) it is “inactive”.
Under `O=C(Oc1ccccc1)c1cccc(C(=O)Oc2ccccc2)c1` stands “inactive”; under `O=C1CC2(CCCC2)CC(=O)N1`, “inactive”.
Under `CCOC(=O)c1cc(=O)c2c(OCC(COc3cccc4oc(C(=O)OCC)cc(=O)c34)OC(=O)[C@@H](N)CCCCN)cccc2o1` stands “inactive”.
With `CC(=O)N[C@@H](CO)C(=O)N[C@@H](CC(=O)O)C(=O)N[C@@H](CCCCN)C(=O)N1CCC[C@H]1C(=O)O` (Ac-SDKP-OH), the Potency result is “inactive”.
Under `OC1(c2ccc(Cl)cc2)CCNCC1` stands “inactive”.
Under `CCC1=C[C@@H]2CN(C1)Cc1c([nH]c3ccccc13)[C@@](C(=O)OC)(c1cc3c(cc1OC)N(C)[C@H]1[C@@](O)(C(=O)OC)[C@H](OC(C)=O)[C@]4(CC)C=CCN5CC[C@]31[C@@H]54)C2` stands 2.1 nM (active) and 162 nM (active); under `O=C(NN1CCCC1)NS(=O)(=O)c1ccc(Cl)cc1`, “inactive”.
